For 59 compounds, cytotoxicity call results are on record in the antibiotic and cytotoxicity screens of Wong et al. (2023).

The campaign covered roughly 39,000 compounds. About 3,300 (8.5%) were called active. The sample holds actives, similar compounds and a random draw of the others, so the mix is not that of the screen.

The assay concerns HepG2. The assay can be described thus: cytotoxicity call (relative viability < 0.9). The settings on record: 10 µM.
Turning to `COc1ccc(S(=O)(=O)Nc2ccc3c(c2)C(=O)N([C@@H](C)CO)C[C@@H](C)[C@H](CN(C)S(=O)(=O)c2ccc(Cl)cc2)OCCCC[C@H](C)O3)cc1`, the cytotoxicity call was “inactive”.

Regarding `C[C@@H]1CCCCO[C@H](CN(C)Cc2ccccc2)[C@@H](C)CN([C@@H](C)CO)C(=O)c2cc(NC(=O)NC3CCCCC3)ccc2O1`, the cytotoxicity call is “active”. The value for `C[C@@H]1CCCCO[C@H](CN(C)Cc2ccc(C(F)(F)F)cc2)[C@H](C)CN([C@@H](C)CO)C(=O)c2cc(NC(=O)Cc3ccccc3)ccc2O1` was “inactive”; that for `C[C@@H]1CN([C@H](C)CO)C(=O)Cc2cc(NC(=O)Nc3ccc(C(F)(F)F)cc3)ccc2O[C@@H]1CN(C)Cc1ccc(Oc2ccccc2)cc1` was “active”.

As for `C[C@@H]1CCCCO[C@H](CN(C)C(=O)Nc2ccc(F)cc2)[C@@H](C)CN([C@H](C)CO)C(=O)c2cc(NC(=O)Nc3ccc(F)cc3)ccc2O1`, the cytotoxicity call was “inactive”.

Consider `C[C@@H]1CN([C@@H](C)CO)C(=O)c2cc(NS(=O)(=O)c3ccc(F)cc3)ccc2O[C@@H](C)CCCCO[C@@H]1CN(C)C(=O)Cc1ccccc1`, for which the cytotoxicity call is “inactive”. With `C[C@@H]1CN([C@H](C)CO)S(=O)(=O)c2ccc(-c3cncnc3)cc2O[C@@H]1CN(C)C(=O)Cc1cccnc1`, the cytotoxicity call is “inactive”. Regarding `CN1CCN(C(=O)C[C@@H]2CC[C@H]3[C@H](COc4ccc(NC(=O)c5cscn5)cc4C(=O)N3C)O2)CC1`, the cytotoxicity call was “inactive”. For `Cc1ccnc(-n2c(C)ccc2C)c1` the value was “inactive”; for `O=c1ncc(F)c[nH]1`, “inactive”; for `COc1ccc(NC(=O)N(C)C[C@H]2OCCCC[C@H](C)Oc3ccc(NS(=O)(=O)c4ccc(OC)cc4)cc3C(=O)N([C@@H](C)CO)C[C@H]2C)cc1`, “inactive”. For the compound `C[C@@H]1CCCCO[C@H](CN(C)Cc2ccncc2)[C@H](C)CN([C@@H](C)CO)C(=O)c2cc(NC(=O)CCC(F)(F)F)ccc2O1`, the cytotoxicity call was “inactive”. Turning to `CC(C)Oc1cccc(CC(=O)N2CCC[C@](CC[N+]34CCC(c5ccccc5)(CC3)CC4)(c3ccc(Cl)c(Cl)c3)C2)c1`, the cytotoxicity call was “inactive”. For `C[C@H]1CN([C@@H](C)CO)C(=O)c2cccc(NC(=O)c3cnccn3)c2O[C@@H]1CN(C)S(=O)(=O)c1ccccc1` the value was “inactive”; for `C[C@H]1CCCCO[C@@H](CN(C)S(=O)(=O)c2ccc(F)cc2)[C@@H](C)CN([C@@H](C)CO)C(=O)c2cc(NC(=O)NC3CCCCC3)ccc2O1`, “inactive”. The value for `Clc1ccc(/C=C/C2=Nc3cccc4cccc(c34)N2)cc1` was “inactive”; that for `C[C@H](CO)N1C[C@H](C)[C@@H](CN(C)Cc2ccc(Cl)c(Cl)c2)Oc2ccc(NS(=O)(=O)c3ccc(Cl)cc3)cc2CC1=O` was “inactive”.

On to `C[N+](C)(C)C[C@@H](O)CC(=O)O`, for which the cytotoxicity call is “inactive”. For the compound `C[C@@H]1CN([C@@H](C)CO)C(=O)c2cc(NC(=O)Nc3ccc4c(c3)OCO4)ccc2O[C@H]1CN(C)Cc1ccc(Oc2ccccc2)cc1`, the cytotoxicity call was “inactive”. For `C[C@H]1CN([C@@H](C)CO)C(=O)c2cccc(NC(=O)Nc3ccc(C(F)(F)F)cc3)c2O[C@@H]1CN(C)Cc1ccc(C(F)(F)F)cc1` the value was “active”; for `CN1CCN(C(=O)C[C@H]2C=C[C@H](NS(=O)(=O)c3cccc(F)c3)[C@@H](CO)O2)CC1`, “inactive”; for `C[C@@H]1CCCCO[C@H](CN(C)Cc2ccc(C(=O)O)cc2)[C@H](C)CN([C@H](C)CO)C(=O)c2cc(NS(=O)(=O)c3ccc(F)cc3)ccc2O1`, “inactive”. The value for `C[C@@H]1CCCCO[C@H](CN(C)Cc2ccc(C(=O)Nc3ccccc3N)cc2)[C@@H](C)CN([C@H](C)CO)C(=O)c2cc(NS(=O)(=O)c3ccccc3)ccc2O1` was “inactive”; that for `C[C@@H]1CN([C@H](C)CO)C(=O)c2cc(NC(=O)Cc3cn(C)c4ccccc34)ccc2O[C@H]1CN(C)Cc1ccc(Oc2ccccc2)cc1` was “inactive”. The value for `C[C@H]1CN([C@@H](C)CO)C(=O)Cc2cc(NC(=O)CCN3CCOCC3)ccc2O[C@H]1CN(C)S(=O)(=O)c1cn(C)cn1` was “inactive”; that for `CN(C)C(=O)C[C@@H]1CC[C@@H](NC(=O)C2CCOCC2)[C@H](CO)O1` was “inactive”; that for `C[C@H](CO)N1C[C@H](C)[C@@H](CN(C)S(=O)(=O)c2ccc(F)cc2)OCCCC[C@H](C)Oc2ccc(NC(=O)Nc3ccc4c(c3)OCO4)cc2C1=O` was “inactive”. For `COc1ccc(CN(C)C[C@H]2Oc3ccc(NC(=O)Nc4cccc5ccccc45)cc3C(=O)N([C@H](C)CO)C[C@H]2C)cc1`, the cytotoxicity call is “inactive”. The value for `C[C@H](CO)N1C[C@H](C)[C@H](CN(C)Cc2ccc(-c3ccccc3)cc2)Oc2ccc(NS(=O)(=O)c3cccs3)cc2C1=O` was “inactive”; that for `C[C@H]1CCCCO[C@H](CN(C)S(=O)(=O)c2ccc(F)cc2)[C@@H](C)CN([C@@H](C)CO)C(=O)c2cc(NC(=O)c3ccccc3)ccc2O1` was “active”; that for `C[C@@H]1CCCCO[C@@H](CN(C)C(=O)Nc2ccc(F)cc2)[C@H](C)CN([C@H](C)CO)C(=O)c2cc(NS(=O)(=O)c3ccc(Cl)cc3)ccc2O1` was “active”.

For `C[C@@H]1CCCCO[C@H](CN(C)Cc2ccccc2)[C@H](C)CN([C@@H](C)CO)C(=O)c2cc(NC(=O)NC3CCCCC3)ccc2O1`, the cytotoxicity call is “active”. As for `C[C@@H]1CCCCO[C@H](CN(C)Cc2ccc(C(=O)O)cc2)[C@H](C)CN([C@@H](C)CO)C(=O)c2cc(NC(=O)NC3CCCCC3)ccc2O1`, the cytotoxicity call was “inactive”. The value for `NCc1ccc(C(=O)N2CCCCC2)cc1` was “inactive”; that for `CCCN(C)C[C@@H]1OCCCC[C@H](C)Oc2ccc(NC(=O)Nc3ccc(F)cc3)cc2C(=O)N([C@@H](C)CO)C[C@@H]1C` was “inactive”. The value for `C[C@H](CO)N1C[C@H](C)[C@@H](CN(C)CC2CC2)OCCCC[C@H](C)Oc2ccc(NC(=O)Nc3ccc(C(F)(F)F)cc3)cc2C1=O` was “inactive”; that for `CCS(=O)(=O)NCC[C@@H]1CC[C@@H](NC(=O)Cc2ccccn2)[C@@H](CO)O1` was “inactive”; that for `Cc1ccc(S(=O)(=O)Nc2ccc3c(c2)C(=O)N([C@@H](C)CO)C[C@@H](C)[C@@H](CN(C)CC2CCCCC2)OCCCC[C@@H](C)O3)cc1` was “active”. For `CCCNC(=O)N(C)C[C@@H]1Oc2ncc(-c3ccc(C(=O)N(C)C)cc3)cc2C(=O)N([C@H](C)CO)C[C@H]1C` the value was “inactive”; for `C[C@H]1CN([C@@H](C)CO)C(=O)c2cc(NC(=O)Nc3ccc(C(F)(F)F)cc3)ccc2O[C@H]1CN(C)Cc1ccc(Cl)c(Cl)c1`, “active”; for `COc1ccc(S(=O)(=O)N(C)C[C@@H]2Oc3cc(C#CC4CC4)ccc3S(=O)(=O)N([C@H](C)CO)C[C@@H]2C)cc1`, “inactive”. `C[C@@H]1CN([C@@H](C)CO)C(=O)c2cc(NC(=O)Nc3ccc(C(F)(F)F)cc3)ccc2O[C@@H](C)CCCCO[C@H]1CN(C)Cc1ccc2c(c1)OCO2`: the cytotoxicity call was “active”.

As to `C[C@@H]1CN([C@H](C)CO)C(=O)c2cc(NC(=O)CCC(F)(F)F)ccc2O[C@@H](C)CCCCO[C@H]1CN(C)C(=O)Nc1cccc2ccccc12`, the cytotoxicity call is “active”. The value for `COc1ccc(NC(=O)Nc2cccc3c2O[C@@H](CN(C)Cc2ccc(Oc4ccccc4)cc2)[C@@H](C)CN([C@@H](C)CO)C3=O)cc1` was “active”.

Regarding `C[C@@H]1CN([C@H](C)CO)C(=O)c2cc(NC(=O)Nc3ccc(F)cc3)ccc2O[C@H]1CN(C)Cc1ccc(C(F)(F)F)cc1`, the cytotoxicity call is “active”. For `C1CCC(C(C[C@H]2CCCCN2)C2CCCCC2)CC1` the value was “active”; for `C[C@H]1CCCCO[C@H](CN(C)Cc2ccccc2)[C@@H](C)CN([C@@H](C)CO)C(=O)c2cc(NC(=O)Nc3ccccc3)ccc2O1`, “inactive”; for `Cc1ccc(S(=O)(=O)[N-]Cl)cc1.[Na+]`, “inactive”. On to `C[C@@H]1CN([C@H](C)CO)C(=O)c2cccc(NS(=O)(=O)c3ccc(Cl)cc3)c2O[C@@H]1CN(C)Cc1ccc(C(F)(F)F)cc1`, for which the cytotoxicity call is “inactive”. The value for `C[C@H](CO)N1C[C@H](C)[C@@H](CN(C)C(=O)Nc2ccc(C(F)(F)F)cc2)Oc2c(NC(=O)c3nc4ccccc4s3)cccc2C1=O` was “inactive”; that for `Cc1ccc(S(=O)(=O)N[C@@H]2CC[C@@H](CC(=O)NCc3ccc(Cl)c(Cl)c3)O[C@@H]2CO)cc1` was “inactive”; that for `Cc1ccc(S(=O)(=O)Nc2ccc3c(c2)C(=O)N([C@H](C)CO)C[C@H](C)[C@@H](CN(C)C(=O)c2ccccc2)OCCCC[C@@H](C)O3)cc1` was “inactive”.

With `CC(=O)N[C@H]1C/C=C/C[C@@H](CC(=O)NCc2ccc(Cl)cc2)C(=O)NC[C@@H](c2ccccc2)OC1=O`, the cytotoxicity call was “inactive”. The value for `C[C@]1(C(=O)NCC(F)(F)F)c2ccccc2C(=O)N(Cc2cc(F)cc(C(F)(F)F)c2)[C@H]1c1ccc(CO)cc1` was “inactive”; that for `CC(C)NC(=O)N(C)C[C@H]1Oc2ccc(NC(=O)Nc3ccc4c(c3)OCO4)cc2C(=O)N([C@@H](C)CO)C[C@H]1C` was “inactive”. Turning to `C[C@H]1CCCCO[C@H](CN(C)C(=O)Nc2ccc(F)cc2)[C@@H](C)CN([C@@H](C)CO)C(=O)c2cc(NS(=O)(=O)c3cccs3)ccc2O1`, the cytotoxicity call was “inactive”. For the compound `C[C@H]1CN([C@@H](C)CO)C(=O)Cc2cc(NC(=O)Nc3ccc4c(c3)OCO4)ccc2O[C@H]1CN(C)Cc1ccc(-c2ccccc2)cc1`, the cytotoxicity call is “inactive”. Take `C[C@H](CO)N1C[C@H](C)[C@@H](CN(C)S(=O)(=O)c2cccs2)OCCCC[C@H](C)Oc2ccc(NC(=O)Cc3ccccc3)cc2C1=O`: the cytotoxicity call was “inactive”. The value for `O=C(C[C@H]1C[C@H]2c3cc(NS(=O)(=O)c4ccc(F)cc4)ccc3O[C@H]2[C@@H](CO)O1)NCc1ccccn1` was “inactive”.
